Experimental data as given in ChEMBL document CHEMBL1961873, “Compounds: GSK PKIS; Assays: Nanosyn kinase panel” (2012).

What was measured:
[1] = molecular target: Platelet-derived growth factor receptor beta (Homo sapiens) (UniProt P09619); details: at 1 µM;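 also: each value is a mean percent inhibition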
[2] = molecular target: Tyrosine-protein kinase FRK (Homo sapiens) (UniProt P42685); details: at 0.1 µM
[3] = molecular target: Tyrosine-protein kinase FRK (Homo sapiens) (UniProt P42685); details: at 1 µM
[4] = molecular target: Protein-tyrosine kinase 2-beta (Homo sapiens) (UniProt Q14289); details: at 0.1 µM
[5] = molecular target: Protein-tyrosine kinase 2-beta (Homo sapiens) (UniProt Q14289); details: at 1 µM
[6] = molecular target: Proto-oncogene tyrosine-protein kinase receptor Ret (Homo sapiens) (UniProt P07949); details: at 0.1 µM
[7] = molecular target: Proto-oncogene tyrosine-protein kinase receptor Ret (Homo sapiens) (UniProt P07949); details: at 1 µM
[8] = tested on: Proto-oncogene tyrosine-protein kinase receptor Ret (Homo sapiens), P07949 [V804L]; details: at 0.1 µM
[9] = tested on: Proto-oncogene tyrosine-protein kinase receptor Ret (Homo sapiens), P07949 [V804L]; details: at 1 µM
[10] = tested on: Proto-oncogene tyrosine-protein kinase receptor Ret (Homo sapiens), P07949 [Y791F]; details: at 0.1 µM
[11] = tested on: Proto-oncogene tyrosine-protein kinase receptor Ret (Homo sapiens), P07949 [Y791F]; details: at 1 µM
[12] = molecular target: Macrophage-stimulating protein receptor (Homo sapiens) (UniProt Q04912); details: at 0.1 µM
Chain of Macrophage-stimulating protein receptor (Homo sapiens) (Q04912 25-304 limits assumed): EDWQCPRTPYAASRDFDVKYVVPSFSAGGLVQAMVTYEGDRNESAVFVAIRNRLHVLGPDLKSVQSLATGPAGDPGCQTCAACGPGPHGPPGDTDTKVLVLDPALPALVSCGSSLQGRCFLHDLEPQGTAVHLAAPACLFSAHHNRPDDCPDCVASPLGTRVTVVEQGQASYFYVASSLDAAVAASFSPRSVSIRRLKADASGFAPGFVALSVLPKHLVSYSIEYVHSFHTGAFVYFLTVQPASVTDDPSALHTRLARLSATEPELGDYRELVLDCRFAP
Chain of Macrophage-stimulating protein receptor (Homo sapiens) (Q04912 310-1400 limits assumed): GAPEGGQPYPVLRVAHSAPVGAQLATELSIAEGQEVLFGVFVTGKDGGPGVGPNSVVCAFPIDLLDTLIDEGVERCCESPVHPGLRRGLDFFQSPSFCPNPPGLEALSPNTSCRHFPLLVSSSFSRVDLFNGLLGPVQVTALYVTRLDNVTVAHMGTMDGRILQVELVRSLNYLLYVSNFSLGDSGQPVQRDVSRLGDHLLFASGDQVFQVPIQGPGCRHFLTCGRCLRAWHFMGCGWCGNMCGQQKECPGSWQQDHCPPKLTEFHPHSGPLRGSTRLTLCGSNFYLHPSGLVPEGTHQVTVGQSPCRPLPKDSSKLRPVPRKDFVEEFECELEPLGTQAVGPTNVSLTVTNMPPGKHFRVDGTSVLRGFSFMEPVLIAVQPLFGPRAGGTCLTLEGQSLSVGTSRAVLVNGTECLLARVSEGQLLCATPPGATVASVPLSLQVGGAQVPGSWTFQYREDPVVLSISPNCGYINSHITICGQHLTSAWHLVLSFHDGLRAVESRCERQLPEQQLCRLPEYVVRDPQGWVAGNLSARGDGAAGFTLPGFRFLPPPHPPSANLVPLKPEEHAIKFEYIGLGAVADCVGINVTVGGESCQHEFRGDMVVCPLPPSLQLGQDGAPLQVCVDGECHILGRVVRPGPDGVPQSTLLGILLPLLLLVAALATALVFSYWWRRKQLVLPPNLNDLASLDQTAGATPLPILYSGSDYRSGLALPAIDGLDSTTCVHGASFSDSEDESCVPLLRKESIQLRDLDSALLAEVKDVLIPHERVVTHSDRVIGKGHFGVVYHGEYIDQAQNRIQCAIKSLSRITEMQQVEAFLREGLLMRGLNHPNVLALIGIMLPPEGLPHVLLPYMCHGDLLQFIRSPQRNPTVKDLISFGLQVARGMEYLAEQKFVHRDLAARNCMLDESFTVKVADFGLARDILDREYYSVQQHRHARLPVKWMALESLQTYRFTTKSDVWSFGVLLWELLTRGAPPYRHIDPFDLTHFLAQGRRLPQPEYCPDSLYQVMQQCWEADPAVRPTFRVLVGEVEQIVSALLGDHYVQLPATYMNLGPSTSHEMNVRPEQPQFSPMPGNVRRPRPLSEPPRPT

[13] = molecular target: Macrophage-stimulating protein receptor (Homo sapiens) (UniProt Q04912); details: at 1 µM
[14] = molecular target: Proto-oncogene tyrosine-protein kinase ROS (Homo sapiens) (UniProt P08922); details: at 0.1 µM
Chain of Proto-oncogene tyrosine-protein kinase ROS (Homo sapiens) (P08922 whole entry): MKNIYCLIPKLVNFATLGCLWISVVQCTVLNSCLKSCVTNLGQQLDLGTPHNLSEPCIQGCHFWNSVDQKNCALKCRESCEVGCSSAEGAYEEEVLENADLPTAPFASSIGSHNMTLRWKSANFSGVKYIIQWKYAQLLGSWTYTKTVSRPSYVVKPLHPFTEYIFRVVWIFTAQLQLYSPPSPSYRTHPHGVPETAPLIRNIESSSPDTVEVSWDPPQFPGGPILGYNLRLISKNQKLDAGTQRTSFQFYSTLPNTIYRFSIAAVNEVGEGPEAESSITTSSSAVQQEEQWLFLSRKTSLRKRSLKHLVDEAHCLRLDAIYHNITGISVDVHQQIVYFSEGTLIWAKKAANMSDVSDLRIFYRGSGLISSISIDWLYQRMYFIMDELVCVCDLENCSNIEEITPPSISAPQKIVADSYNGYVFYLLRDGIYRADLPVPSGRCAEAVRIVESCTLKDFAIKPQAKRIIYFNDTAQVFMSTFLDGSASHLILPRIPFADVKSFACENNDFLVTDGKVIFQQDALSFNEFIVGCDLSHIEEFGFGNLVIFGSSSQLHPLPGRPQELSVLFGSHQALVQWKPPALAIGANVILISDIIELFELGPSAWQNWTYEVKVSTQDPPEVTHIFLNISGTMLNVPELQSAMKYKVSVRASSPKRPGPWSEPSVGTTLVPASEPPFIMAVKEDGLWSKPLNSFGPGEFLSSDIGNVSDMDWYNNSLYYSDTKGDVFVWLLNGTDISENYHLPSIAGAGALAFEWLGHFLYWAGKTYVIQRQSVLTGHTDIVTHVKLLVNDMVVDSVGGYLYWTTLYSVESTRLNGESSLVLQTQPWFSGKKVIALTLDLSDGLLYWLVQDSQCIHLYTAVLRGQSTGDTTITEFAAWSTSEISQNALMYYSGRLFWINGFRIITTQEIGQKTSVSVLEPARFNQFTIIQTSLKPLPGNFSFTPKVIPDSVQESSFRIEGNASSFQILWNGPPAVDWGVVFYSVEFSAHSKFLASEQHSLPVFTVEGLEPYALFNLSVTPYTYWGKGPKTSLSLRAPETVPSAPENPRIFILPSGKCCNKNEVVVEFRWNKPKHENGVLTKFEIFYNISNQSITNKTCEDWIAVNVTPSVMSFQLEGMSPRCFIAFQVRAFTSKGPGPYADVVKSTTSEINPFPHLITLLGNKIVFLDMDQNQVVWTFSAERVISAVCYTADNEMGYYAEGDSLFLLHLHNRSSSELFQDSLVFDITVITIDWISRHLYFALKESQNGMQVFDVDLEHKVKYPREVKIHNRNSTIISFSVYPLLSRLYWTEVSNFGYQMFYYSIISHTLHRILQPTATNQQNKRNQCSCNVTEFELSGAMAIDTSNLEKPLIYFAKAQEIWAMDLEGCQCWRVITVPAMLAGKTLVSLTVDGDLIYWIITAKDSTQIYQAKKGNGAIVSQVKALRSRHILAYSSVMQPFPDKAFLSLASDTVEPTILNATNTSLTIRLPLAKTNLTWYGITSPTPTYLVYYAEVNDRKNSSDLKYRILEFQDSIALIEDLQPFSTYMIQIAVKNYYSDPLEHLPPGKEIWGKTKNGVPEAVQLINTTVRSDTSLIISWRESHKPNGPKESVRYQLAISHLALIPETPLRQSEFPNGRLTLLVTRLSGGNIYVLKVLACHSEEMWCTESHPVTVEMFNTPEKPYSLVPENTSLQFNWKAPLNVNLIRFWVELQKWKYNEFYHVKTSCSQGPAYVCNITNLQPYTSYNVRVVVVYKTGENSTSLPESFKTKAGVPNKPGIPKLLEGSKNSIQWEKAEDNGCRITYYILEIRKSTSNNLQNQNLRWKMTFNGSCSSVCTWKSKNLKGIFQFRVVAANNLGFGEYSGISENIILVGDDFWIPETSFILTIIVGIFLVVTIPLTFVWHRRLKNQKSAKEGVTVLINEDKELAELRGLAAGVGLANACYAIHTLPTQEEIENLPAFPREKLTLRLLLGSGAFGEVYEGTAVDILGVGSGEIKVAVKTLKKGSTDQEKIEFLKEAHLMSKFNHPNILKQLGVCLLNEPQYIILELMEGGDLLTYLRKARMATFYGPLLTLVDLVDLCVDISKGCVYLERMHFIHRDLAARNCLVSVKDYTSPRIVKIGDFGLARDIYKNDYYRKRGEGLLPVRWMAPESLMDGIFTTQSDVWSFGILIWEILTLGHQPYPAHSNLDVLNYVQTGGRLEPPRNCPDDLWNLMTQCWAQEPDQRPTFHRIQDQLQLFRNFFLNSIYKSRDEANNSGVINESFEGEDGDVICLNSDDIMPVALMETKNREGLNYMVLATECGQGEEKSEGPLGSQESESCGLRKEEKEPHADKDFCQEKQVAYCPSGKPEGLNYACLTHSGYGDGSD

[15] = molecular target: Proto-oncogene tyrosine-protein kinase ROS (Homo sapiens) (UniProt P08922); details: at 1 µM
[16] = molecular target: Proto-oncogene tyrosine-protein kinase Src (Homo sapiens) (UniProt P12931); details: at 0.1 µM
[17] = molecular target: Proto-oncogene tyrosine-protein kinase Src (Homo sapiens) (UniProt P12931); details: at 1 µM
[18] = molecular target: Tyrosine-protein kinase Srms (Homo sapiens) (UniProt Q9H3Y6); details: at 0.1 µM
Chain of Tyrosine-protein kinase Srms (Homo sapiens) (Q9H3Y6 whole entry): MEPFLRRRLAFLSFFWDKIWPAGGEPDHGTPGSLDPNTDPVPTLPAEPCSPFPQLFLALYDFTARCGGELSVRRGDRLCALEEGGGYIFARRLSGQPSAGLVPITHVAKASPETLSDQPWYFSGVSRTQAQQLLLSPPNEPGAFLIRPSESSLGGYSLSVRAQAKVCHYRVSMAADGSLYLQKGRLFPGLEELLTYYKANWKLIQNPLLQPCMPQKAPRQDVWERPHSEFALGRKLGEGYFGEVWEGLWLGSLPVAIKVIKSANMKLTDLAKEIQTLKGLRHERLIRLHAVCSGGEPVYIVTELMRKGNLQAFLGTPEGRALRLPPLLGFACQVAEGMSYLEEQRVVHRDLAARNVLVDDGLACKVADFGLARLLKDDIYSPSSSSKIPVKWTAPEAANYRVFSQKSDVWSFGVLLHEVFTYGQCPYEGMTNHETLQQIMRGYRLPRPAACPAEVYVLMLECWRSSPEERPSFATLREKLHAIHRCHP

[19] = molecular target: Tyrosine-protein kinase Srms (Homo sapiens) (UniProt Q9H3Y6); details: at 1 µM
[20] = molecular target: Tyrosine-protein kinase SYK (Homo sapiens) (UniProt P43405); details: at 0.1 µM;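 also: reported percentages are mean inhibition values for SYK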

Chain of Tyrosine-protein kinase FRK (Homo sapiens) (P42685 whole entry): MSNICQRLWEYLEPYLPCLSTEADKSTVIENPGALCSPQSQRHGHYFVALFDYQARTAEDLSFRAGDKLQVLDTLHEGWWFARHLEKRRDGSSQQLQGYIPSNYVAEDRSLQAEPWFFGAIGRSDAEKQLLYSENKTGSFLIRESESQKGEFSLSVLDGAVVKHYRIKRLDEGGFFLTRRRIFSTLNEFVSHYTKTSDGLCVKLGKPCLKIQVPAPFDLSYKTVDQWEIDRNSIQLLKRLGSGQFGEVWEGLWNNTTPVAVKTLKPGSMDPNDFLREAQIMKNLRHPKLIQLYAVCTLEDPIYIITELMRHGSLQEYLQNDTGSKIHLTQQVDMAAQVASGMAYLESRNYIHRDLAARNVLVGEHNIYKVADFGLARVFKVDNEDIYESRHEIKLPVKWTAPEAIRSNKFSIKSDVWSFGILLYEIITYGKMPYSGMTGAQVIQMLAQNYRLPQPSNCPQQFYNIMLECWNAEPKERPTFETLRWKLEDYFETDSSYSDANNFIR

| Structure (SMILES) | inhibition [1] [%] | inhibition [2] [%] | inhibition [3] [%] | inhibition [4] [%] | inhibition [5] [%] | inhibition [6] [%] | inhibition [7] [%] | inhibition [8] [%] | inhibition [9] [%] | inhibition [10] [%] | inhibition [11] [%] | inhibition [12] [%] | inhibition [13] [%] | inhibition [14] [%] | inhibition [15] [%] | inhibition [16] [%] | inhibition [17] [%] | inhibition [18] [%] | inhibition [19] [%] | inhibition [20] [%] |
| --- | --- | --- | --- | --- | --- | --- | --- | --- | --- | --- | --- | --- | --- | --- | --- | --- | --- | --- | --- | --- |
| COc1cc(C)c(NC(=O)CN(C)C)cc1Nc1nc(Nc2cccc(F)c2C(N)=O)c2cc[nH]c2n1 | 15 | 0.21 | 1 | 93.1 | 98 | 1.91 | 5.56 | 4.41 | 20.7 | 5.09 | 2.8 | 3.91 | 3.91 | 79.7 | 86 | 11.1 | 6.65 | 1.04 | 1.18 | 0.17 |
| NCc1ccc(-c2nc(-c3ccc(Cl)c(O)c3)c(-c3ccncc3)[nH]2)cc1 | 31 | 5.22 | 35.3 | 3.97 | -0.14 | 47.6 | 76.6 | 1.17 | 7.47 | 39.5 | 76.3 | -0.28 | 2.55 | 2.98 | 8.44 | 19.8 | 63.3 | 3.6 | 21.7 | -2.73 |
| Fc1cccc(COc2ccc(Nc3ncnc4cc(-c5ccc[nH]5)sc34)cc2Cl)c1 | 8.52 | 2.14 | 2.25 | 7.86 | 11.5 | 9 | 11.5 | 3.25 | 8.38 | 7.54 | 15.8 | 4.56 | 4.33 | 9.9 | 12.1 | 3.22 | 6.79 | -0.83 | 1.08 | 1.5 |
| CN(C)c1cc2c(Nc3ccc4nc(Cc5ccccc5)[nH]c4c3)ncnc2cn1 | 12.1 | -0.33 | 3.88 | 15.7 | 11.8 | 7.21 | 13.2 | 3.89 | 7.59 | 6.91 | 27.9 | 7.08 | 3.46 | 6.18 | 11.8 | -0.18 | 20.1 | 1.22 | 8.06 | -5.04 |
| COC(=O)Nc1nc2cc(Oc3cccc(NC(=O)Nc4cc(C(F)(F)F)ccc4F)c3)ccc2[nH]1 | 45.3 | -0.02 | 1.37 | 0.22 | -4.43 | 17 | 61.1 | 4.35 | 8.1 | 9.63 | 38.9 | 6.28 | -2.46 | 1.83 | 2.46 | 9.23 | 5.13 | 0.35 | -1.15 | 0.17 |
| CCn1c(-c2nonc2N)nc2c(C#CC(C)(C)O)nc(CN3CCCC3)cc21 | 12.2 | 0.91 | -0.12 | -0.18 | -7.23 | -0.08 | 9.99 | 0.92 | 4.79 | 5.91 | 14.5 | 27.6 | -5.13 | 2.54 | 3.85 | 0.78 | 0.68 | -1.37 | -0.75 | 6.45 |
| CC(C)=Cc1cccc2c1/C(=N/Nc1ccc(S(N)(=O)=O)cc1)C(=O)N2 | 62.6 | 1.44 | 5.49 | 3.24 | 27.5 | 14.8 | 60.7 | 16.4 | 67.4 | 6.44 | 50.3 | 2.03 | 4.1 | -0.28 | 20 | 10.8 | 46.4 | 3.21 | 4.02 | 2.78 |
| CCn1c(-c2nonc2N)nc2c(C#CC(C)(C)O)nc(OC[C@@H](N)c3ccccc3)cc21 | 50.8 | 1.13 | 1.5 | -0.92 | 9.22 | 7.49 | 41.1 | 2.03 | 14.4 | 10.7 | 47.4 | 11.5 | 6.11 | 2.07 | 11.2 | 2.45 | 0.1 | 1.94 | 5.92 | -1.58 |
| O=C1Nc2ccc(C(=O)c3ccco3)cc2C1=Cc1cc(Cl)c(O)c(Cl)c1 | 18.5 | 1.7 | 7.16 | 15 | 34.6 | 19.6 | 58.1 | 38.4 | 74.7 | 16 | 54.8 | 14.5 | 18.8 | 6.01 | 11.2 | 3.8 | 15.5 | 21.3 | 59.7 | -6.13 |
| COc1cc2ncn(-c3cc(OCc4ccccc4C(F)(F)F)c(C(N)=O)s3)c2cc1OC | 83.5 | 3.08 | 3.46 | 2.32 | 19.4 | 14.5 | 41.6 | 10.4 | 34.3 | 17.9 | 50.6 | 4.5 | 8.36 | 5.76 | 20.6 | 8.15 | 21.2 | -2.2 | -0.81 | -2.39 |
| CC1=C(C(=O)Nc2ccc3[nH]ncc3c2)C(c2ccc(F)cc2)NC(=O)N1 (stereo not given) | 6.86 | 1.9 | 1.47 | 10.1 | 8.37 | 6.58 | 35 | 6.27 | 35.5 | 8.37 | 42.4 | 4.69 | 21.4 | 7.19 | 29.2 | -8.18 | 4.28 | 0.2 | 2.69 | 0.2 |
| O=C1NC(=O)C(c2ccccc2Cl)=C1Nc1cccc(O)c1 | 3.43 | 0.88 | 0.39 | 5.7 | 8.51 | 1.55 | 7.91 | 3.61 | 2.98 | 2.99 | 6.27 | 1.7 | 4.87 | 3.13 | 6.28 | 3.41 | 7.83 | -0.89 | -2.12 | 0.85 |
| COc1cc2c(cc1Nc1nc(N3CCc4ccccc43)c3cc[nH]c3n1)N(C(=O)CN(C)C)CC2 | 3.27 | 0.34 | 0.69 | 59.7 | 90 | 3.49 | 9.16 | 0.54 | 4.92 | 1.4 | 8.94 | -4.18 | 4.66 | 70.2 | 79.2 | 1.56 | 8.12 | 0.05 | -1.29 | 0.91 |
| COc1ccc(COc2ccc(Cc3cnc(N)nc3N)cc2OC)cc1 | 10 | -0.22 | 2.07 | -3.39 | -2.43 | 9.65 | 9.77 | 6.53 | 9.69 | 12.4 | 4.28 | 1.99 | 5.55 | 5.47 | 4.98 | 3.77 | 1.97 | 1.82 | 1.88 | 1.51 |
| CCn1c(-c2nonc2N)nc2ccncc21 | 5.63 | 0.98 | 0.17 | 3.23 | 7.52 | 2.99 | 5.58 | 4.69 | -1.85 | 1.52 | 1.54 | 0.89 | 0.11 | 2.31 | 2.5 | 8.34 | 4.59 | -0.44 | -0.79 | 0.22 |
| CCn1c(-c2nonc2N)nc2cncc(C(=O)N3CC[C@H](N)C3)c21 | 10.7 | 3.16 | 2.04 | 10.8 | 7.69 | 5.56 | 4.11 | 3.46 | 4.03 | 4.17 | 13.9 | 2.92 | 6.19 | 7.46 | 6.07 | -1.35 | 7.23 | 0.37 | -0.65 | -5.72 |
| CCc1cccc(NC(=O)Nc2ccc(Oc3ccc4nc(NC(=O)OC)[nH]c4c3)cc2)c1 | 56.3 | -0.04 | 2.98 | 0.73 | 8.1 | 72.8 | 79.9 | 35.6 | 63.1 | 53.5 | 74.6 | 5.94 | 5.62 | -0.48 | 0.49 | 0.79 | 5.84 | 0.61 | 1.28 | 2.75 |
| CS(=O)(=O)CCNCc1nc(-c2ccc3ncnc(Nc4ccc(F)c(Cl)c4)c3c2)cs1 | 9.07 | -0.58 | 2.43 | -0.72 | 1.64 | 4.76 | 13.1 | 5.1 | 11 | 7.75 | 31 | 1.17 | -0.2 | -1.86 | 1.3 | 8.61 | 9.31 | -0.09 | 1.81 | 2.81 |
| Cc1cc(O)cc(C)c1/C=C/c1cncc(-c2nn[nH]n2)c1 | 49.5 | 6.95 | 33.8 | 12.8 | 12.1 | 1.14 | 9.47 | 8.88 | 9.42 | 3.32 | 14.4 | 3.43 | 8.76 | 6.66 | 11.7 | 11.4 | 69.4 | 9.68 | 48.1 | -3.2 |
| COc1cc2ncn(-c3cc(OCc4ccccc4Cl)c(C(N)=O)s3)c2cc1OC | 86.5 | 2.63 | 2.45 | -1.12 | 6.28 | 17.7 | 60.8 | 4.73 | 26.9 | 20.7 | 60.2 | 0.23 | 13.3 | 9.59 | 29.2 | 20.5 | 20.9 | 2.74 | 7.95 | -2.2 |
| COc1ccc(-c2nn3ncccc3c2-c2ccnc(Nc3ccc(Cl)c(C(F)(F)F)c3)n2)cc1 | 5.76 | 1.65 | 0.79 | 5.54 | 10.5 | 2.17 | -0.91 | 2.33 | 6.71 | 2.51 | 13.3 | -1.78 | 2.44 | 2.34 | 2.35 | 1.05 | 9.68 | 0.23 | 1.79 | -1.43 |
| c1cnn2ncc(-c3ccnc(Nc4ccc5c(c4)OCCO5)n3)c2c1 | 67.3 | 1.69 | 3.19 | 32.6 | 84.6 | 5.62 | 21.9 | 5.79 | 22 | 4.73 | 26.2 | 4.39 | 16.8 | 79.9 | 82.7 | -0.83 | 32.3 | -0.57 | 1.78 | -8.51 |
| Nc1ncnc2occ(-c3ccc(NC(=O)Nc4cccc(C(F)(F)F)c4)cc3)c12 | 94.8 | 4.28 | 21.2 | 8.39 | 32.3 | 84.9 | 87.2 | 64.8 | 79.9 | 73.9 | 86.3 | 2.56 | 27.7 | 6 | 21.7 | 14.4 | 52.8 | -4.22 | -3.07 | -4.82 |
| CCCN1CCC(Oc2cc(Nc3nc(Nc4cccc(F)c4C(N)=O)c4cc[nH]c4n3)c(OC)cc2Cl)CC1 | 8.63 | -0.17 | 0.23 | 38.2 | 92.4 | 7.67 | 12.8 | 3.55 | 15.5 | 4.36 | 16.9 | 1.16 | 6.9 | 8.27 | 38.9 | -3.73 | 6.62 | 2.85 | 0.37 | 1.01 |
| CN1CCC(C(=O)Nc2n[nH]c3nnc(-c4ccccc4)cc23)CC1 | 7.79 | 2.63 | 2.86 | 13.3 | 15.2 | 1.29 | 2.61 | 4.66 | 14.7 | 3.08 | 10 | -1.52 | 14.1 | 5.55 | 9.8 | 9.17 | 8.13 | -0.14 | -5.75 | -4.25 |
| NS(=O)(=O)c1ccc(N/N=C2\C(=O)Nc3ccc(C(=O)NCCc4c[nH]cn4)cc32)cc1 | 82.7 | 0.73 | 3.44 | 12.8 | 24.2 | 15.3 | 57.8 | 42.6 | 83.5 | 22.8 | 63.7 | 0.68 | 6 | 10.9 | 18.1 | -1.33 | 33 | -0.78 | 1.4 | -4.27 |
